Test results published in PubChem BioAssay (EPA / NIEHS).
“And” between values parts separate entries of the source, which are not always exact repeats. Equal entries are not always repeated. Records with an inconclusive call do not appear. Some structures have more than one record in an assay (separate samples or runs), and their calls can disagree. The source made the active and inactive calls. How the source made its calls, unless noted: active means hit-call score of the fitted dose curve at least 0.9, where 1 is the maximum; inconclusive means response in the unintended direction; inactive means score below 0.9.

Key:
[1] = molecular target: human Peroxisome Proliferator-activated Receptor alpha (PPARa), PPARA (gene 5465) (UniProt Q07869); experiment: ATG_PPARa_TRANS: Attagene TRANS-FACTORIAL HepG2 Assay for human Peroxisome Proliferator-activated Receptor alpha (PPARa) (AID 2283001);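 on AC50: potency for gain of reporter signal over DMSO so agonist or activator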
human Peroxisome Proliferator-activated Receptor alpha (PPARa), PPARA (gene 5465), sequence (Q07869 whole entry, looked up, the tested form may be a part): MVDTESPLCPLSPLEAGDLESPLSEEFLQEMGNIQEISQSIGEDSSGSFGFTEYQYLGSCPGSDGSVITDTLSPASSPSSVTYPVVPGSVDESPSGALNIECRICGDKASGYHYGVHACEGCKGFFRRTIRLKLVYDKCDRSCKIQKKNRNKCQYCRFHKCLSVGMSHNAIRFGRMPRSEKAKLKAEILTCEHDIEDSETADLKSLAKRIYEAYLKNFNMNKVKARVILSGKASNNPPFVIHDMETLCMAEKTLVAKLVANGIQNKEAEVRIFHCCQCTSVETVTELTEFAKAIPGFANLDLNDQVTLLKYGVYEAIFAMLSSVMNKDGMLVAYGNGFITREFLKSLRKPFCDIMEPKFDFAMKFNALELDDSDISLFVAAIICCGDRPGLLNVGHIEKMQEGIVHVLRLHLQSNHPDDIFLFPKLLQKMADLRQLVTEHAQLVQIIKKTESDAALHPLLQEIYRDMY
Outline: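 Measures transcriptional activity of an exogenous chimeric PPARa-Gal4 protein in transiently transfected HepG2 cells after 24 h dosing. Reporter mRNA quantified via RT-PCR and capillary electrophoresis; DMSO served as negative control.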

[2] = molecular target: human Peroxisome Proliferator-activated Receptor delta (PPARd), PPARD (gene 5467) (UniProt Q03181); experiment: ATG_PPARd_TRANS: Attagene TRANS-FACTORIAL HepG2 Assay for human Peroxisome Proliferator-activated Receptor delta (PPARd) (AID 2283002)
human Peroxisome Proliferator-activated Receptor delta (PPARd), PPARD (gene 5467), sequence (Q03181 whole entry, looked up, the tested form may be a part): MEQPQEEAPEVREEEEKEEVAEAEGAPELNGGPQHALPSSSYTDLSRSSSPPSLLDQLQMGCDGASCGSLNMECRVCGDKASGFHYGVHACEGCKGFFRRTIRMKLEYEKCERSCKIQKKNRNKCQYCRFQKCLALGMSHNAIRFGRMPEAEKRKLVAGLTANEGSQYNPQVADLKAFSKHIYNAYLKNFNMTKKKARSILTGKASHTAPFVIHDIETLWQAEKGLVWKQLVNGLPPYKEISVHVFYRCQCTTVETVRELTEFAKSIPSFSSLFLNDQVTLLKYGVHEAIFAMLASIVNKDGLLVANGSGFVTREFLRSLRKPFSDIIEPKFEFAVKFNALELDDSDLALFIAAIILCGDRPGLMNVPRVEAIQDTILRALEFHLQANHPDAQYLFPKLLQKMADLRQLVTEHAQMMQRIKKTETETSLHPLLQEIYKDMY
Outline: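 Fluorescence from capillary electrophoresis of labelled RT-PCR reporter fragments gives the signal; DMSO sets baseline. Cells: HepG2 transiently carrying GAL4-UAS reporter units plus chimeric nuclear receptor-Gal4 proteins, exposed to chemicals for 24 h.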

[3] = molecular target: Retinoic acid receptor alpha (Homo sapiens) (UniProt P10276); experiment: ATG_RARa_TRANS: Attagene TRANS-FACTORIAL HepG2 Assay for human Retinoic Acid Receptor alpha (RARa) (AID 2283005)
Retinoic acid receptor alpha (Homo sapiens), sequence (P10276 whole entry, looked up, the tested form may be a part): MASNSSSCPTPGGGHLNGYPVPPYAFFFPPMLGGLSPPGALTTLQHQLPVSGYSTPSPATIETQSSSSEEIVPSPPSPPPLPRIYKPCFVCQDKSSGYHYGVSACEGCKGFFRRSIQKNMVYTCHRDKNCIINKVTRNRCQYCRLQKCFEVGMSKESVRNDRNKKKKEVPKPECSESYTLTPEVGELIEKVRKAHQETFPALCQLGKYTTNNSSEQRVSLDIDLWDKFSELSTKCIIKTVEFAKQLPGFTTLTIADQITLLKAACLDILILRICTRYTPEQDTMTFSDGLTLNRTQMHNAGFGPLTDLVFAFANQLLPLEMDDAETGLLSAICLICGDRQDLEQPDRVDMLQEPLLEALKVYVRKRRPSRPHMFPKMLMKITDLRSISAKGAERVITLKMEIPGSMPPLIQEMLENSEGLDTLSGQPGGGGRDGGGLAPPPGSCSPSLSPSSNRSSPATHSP
Outline: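 HepG2 transiently transfected with multiplex GAL4-UAS reporter units including a human RARa–GAL4 chimera; 24 h compound exposure. Reporter mRNA quantified by RT-PCR, 6-FAM labeling and capillary electrophoresis; gain of signal versus DMSO.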

[4] = molecular target: Peroxisome proliferator-activated receptor gamma (Homo sapiens) (UniProt P37231); experiment: ATG_PPARg_TRANS: Attagene TRANS-FACTORIAL HepG2 Assay for human Peroxisome Proliferator-activated Receptor-gamma (PPARg) (AID 2283007)
Peroxisome proliferator-activated receptor gamma (Homo sapiens), sequence (P37231 whole entry, looked up, the tested form may be a part): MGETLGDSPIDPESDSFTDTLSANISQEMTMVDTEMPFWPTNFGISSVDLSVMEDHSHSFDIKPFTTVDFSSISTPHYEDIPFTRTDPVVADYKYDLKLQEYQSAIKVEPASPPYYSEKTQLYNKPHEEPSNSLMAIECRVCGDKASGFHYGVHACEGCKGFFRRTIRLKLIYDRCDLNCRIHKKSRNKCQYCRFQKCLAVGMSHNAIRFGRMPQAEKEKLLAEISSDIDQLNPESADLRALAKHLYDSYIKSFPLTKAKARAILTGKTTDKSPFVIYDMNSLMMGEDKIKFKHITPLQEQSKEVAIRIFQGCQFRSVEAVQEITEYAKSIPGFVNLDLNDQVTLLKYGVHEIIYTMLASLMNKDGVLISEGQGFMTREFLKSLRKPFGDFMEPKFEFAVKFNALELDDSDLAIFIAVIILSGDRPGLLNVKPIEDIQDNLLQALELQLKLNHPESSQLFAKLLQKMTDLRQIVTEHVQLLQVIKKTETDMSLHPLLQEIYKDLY
Outline: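 Endpoint reflects upward reporter mRNA change versus DMSO controls. Setup: transiently transfected HepG2, GAL4-UAS reporters driven by chimeric NR-Gal4, 24 h incubation, RT-PCR with capillary electrophoresis read-out.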

[5] = molecular target: Nuclear receptor subfamily 1 group I member 2 (Homo sapiens) (UniProt O75469); experiment: ATG_PXR_TRANS: Attagene TRANS-FACTORIAL HepG2 Assay for human Pregnane X Receptor (PXR) (AID 2283008)
Nuclear receptor subfamily 1 group I member 2 (Homo sapiens), sequence (O75469 whole entry, looked up, the tested form may be a part): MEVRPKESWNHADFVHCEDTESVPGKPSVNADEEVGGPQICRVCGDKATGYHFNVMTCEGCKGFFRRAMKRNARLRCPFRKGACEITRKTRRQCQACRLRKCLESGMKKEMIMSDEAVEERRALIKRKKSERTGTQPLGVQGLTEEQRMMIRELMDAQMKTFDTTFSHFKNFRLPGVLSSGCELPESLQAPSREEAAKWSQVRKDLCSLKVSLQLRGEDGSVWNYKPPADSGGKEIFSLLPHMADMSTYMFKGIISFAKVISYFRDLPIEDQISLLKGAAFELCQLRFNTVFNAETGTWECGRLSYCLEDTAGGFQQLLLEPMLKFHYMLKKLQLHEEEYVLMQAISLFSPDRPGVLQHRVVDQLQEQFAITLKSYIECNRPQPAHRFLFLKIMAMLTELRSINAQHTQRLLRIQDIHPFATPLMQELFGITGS
Outline: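 Fluorescence intensity of FAM-labelled, HpaI-digested reporter amplicons, separated by capillary electrophoresis, quantifies induction. HepG2 cells with PXR-Gal4 trans-reporter system were exposed 24 h; DMSO defines baseline.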

[6] = molecular target: human RAR-related Orphan Receptor beta (RORb), RORB (gene 6096) (UniProt Q92753); experiment: ATG_RORb_TRANS: Attagene TRANS-FACTORIAL HepG2 Assay for human RAR-related Orphan Receptor beta (RORb) (AID 2283010)
Outline: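 HepG2 cells were transiently transfected with multiplexed GAL4-UAS reporter units expressing chimeric nuclear receptor–GAL4 proteins, then dosed for 24 h. Reporter mRNA was quantified by RT-PCR with fluorescent labelling and capillary electrophoresis; gain of signal was fitted relative to DMSO.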

[7] = molecular target: human Retinoid X Receptor beta (RXRb), RXRB (gene 6257) (UniProt P28702); experiment: ATG_RXRb_TRANS: Attagene TRANS-FACTORIAL HepG2 Assay for human Retinoid X Receptor beta (RXRb) (AID 2283013)
human Retinoid X Receptor beta (RXRb), RXRB (gene 6257), sequence (P28702 whole entry, looked up, the tested form may be a part): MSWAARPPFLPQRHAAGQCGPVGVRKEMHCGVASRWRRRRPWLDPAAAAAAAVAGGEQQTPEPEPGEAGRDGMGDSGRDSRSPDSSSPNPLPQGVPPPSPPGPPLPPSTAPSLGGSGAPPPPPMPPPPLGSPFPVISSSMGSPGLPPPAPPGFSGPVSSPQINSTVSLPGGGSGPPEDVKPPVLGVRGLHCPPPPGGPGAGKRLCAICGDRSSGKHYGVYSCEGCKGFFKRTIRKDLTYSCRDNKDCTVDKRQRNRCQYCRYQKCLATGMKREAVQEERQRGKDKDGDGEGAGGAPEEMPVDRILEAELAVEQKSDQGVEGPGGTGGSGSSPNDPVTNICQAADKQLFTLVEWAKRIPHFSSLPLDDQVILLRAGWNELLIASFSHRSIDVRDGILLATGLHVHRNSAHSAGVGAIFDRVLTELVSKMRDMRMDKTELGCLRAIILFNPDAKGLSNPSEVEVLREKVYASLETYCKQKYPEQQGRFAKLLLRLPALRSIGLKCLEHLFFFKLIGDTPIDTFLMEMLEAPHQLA
Outline: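 HepG2 cells transiently transfected with multiplexed reporter units driven by GAL4-UAS and exogenous chimeric NR-Gal4 proteins; treated 24 h. Reporter mRNA measured by RT-PCR, 6-FAM labelling and capillary electrophoresis; gain-of-signal fitted versus DMSO baseline.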

[8] = molecular target: human Retinoic Acid Receptor gamma (RARg), RARG (gene 5916) (UniProt P13631); experiment: ATG_RARg_TRANS: Attagene TRANS-FACTORIAL HepG2 Assay for human Retinoic Acid Receptor gamma (RARg) (AID 2283009)
human Retinoic Acid Receptor gamma (RARg), RARG (gene 5916), sequence (P13631 whole entry, looked up, the tested form may be a part): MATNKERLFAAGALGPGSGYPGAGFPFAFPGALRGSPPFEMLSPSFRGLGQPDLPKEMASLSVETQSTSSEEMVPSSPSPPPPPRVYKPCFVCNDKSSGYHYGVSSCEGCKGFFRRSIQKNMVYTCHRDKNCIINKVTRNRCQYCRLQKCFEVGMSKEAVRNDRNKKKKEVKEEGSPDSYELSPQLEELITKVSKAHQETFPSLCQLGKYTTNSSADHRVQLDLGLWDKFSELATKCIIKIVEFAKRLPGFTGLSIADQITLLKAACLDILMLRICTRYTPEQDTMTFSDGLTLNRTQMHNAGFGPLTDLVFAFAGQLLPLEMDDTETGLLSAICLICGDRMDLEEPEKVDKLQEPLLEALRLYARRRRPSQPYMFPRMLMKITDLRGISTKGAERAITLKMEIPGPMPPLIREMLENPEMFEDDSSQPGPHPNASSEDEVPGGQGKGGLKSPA
Outline: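 HepG2 cells transiently transfected with multiplexed reporter units expressing chimeric RARg-GAL4 and GAL4-UAS-driven reporters; 24 h compound exposure. Reporter mRNA quantified by RT-PCR with fluorescent labelling and capillary electrophoresis; gain-of-signal fitted relative to DMSO baseline.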

[9] = molecular target: human Thyroid Receptor alpha (THRa1), THRA (gene 7067) (UniProt P10827); experiment: ATG_THRa1_TRANS: Attagene TRANS-FACTORIAL HepG2 Assay for human Thyroid Receptor alpha (THRa1) (AID 2283014)
human Thyroid Receptor alpha (THRa1), THRA (gene 7067), sequence (P10827 whole entry, looked up, the tested form may be a part): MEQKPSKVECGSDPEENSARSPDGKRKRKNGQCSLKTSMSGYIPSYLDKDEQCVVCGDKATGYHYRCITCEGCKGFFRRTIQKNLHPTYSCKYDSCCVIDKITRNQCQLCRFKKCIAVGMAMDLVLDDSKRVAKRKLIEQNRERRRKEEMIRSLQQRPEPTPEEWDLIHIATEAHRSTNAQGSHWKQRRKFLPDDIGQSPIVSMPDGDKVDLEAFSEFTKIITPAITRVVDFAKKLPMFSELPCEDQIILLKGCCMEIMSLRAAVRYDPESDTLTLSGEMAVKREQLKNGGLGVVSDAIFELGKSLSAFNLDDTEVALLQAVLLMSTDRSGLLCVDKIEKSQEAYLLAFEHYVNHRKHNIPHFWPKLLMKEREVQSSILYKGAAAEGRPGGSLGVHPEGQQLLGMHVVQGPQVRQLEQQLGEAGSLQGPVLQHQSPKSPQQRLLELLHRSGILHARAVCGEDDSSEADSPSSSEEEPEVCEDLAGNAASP
Outline: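 Measured here is mRNA from a GAL4-UAS reporter in transfected HepG2 cells carrying a Gal4-fused receptor, 24 h post-dose. DMSO served as negative control and baseline.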

[10] = molecular target: human RAR-related Orphan Receptor gamma (RORg), RORC (gene 6097) (UniProt P51449); experiment: ATG_RORg_TRANS: Attagene TRANS-FACTORIAL HepG2 Assay for human RAR-related Orphan Receptor gamma (RORg) (AID 2283011)
Outline: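 Chimeric RORg-Gal4 transactivation in transfected HepG2; 24 h exposure; RT-PCR/capillary electrophoresis readout of reporter mRNA, DMSO baseline.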

[11] = molecular target: Retinoic acid receptor RXR-alpha (Homo sapiens) (UniProt P19793); experiment: ATG_RXRa_TRANS: Attagene TRANS-FACTORIAL HepG2 Assay for human Retinoid X Receptor alpha (RXRa) (AID 2283012)
Outline: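 HepG2 cells transiently transfected with multiplexed GAL4-UAS reporter units and chimeric NR-GAL4 fusions, dosed 24 h. Reporter mRNA measured by RT-PCR, FAM labelling, HpaI digestion and capillary electrophoresis; gain-of-signal fitted relative to DMSO baseline.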

[12] = molecular target: human Retinoic Acid Receptor beta (RARb), RARB (gene 5915) (UniProt P10826); experiment: ATG_RARb_TRANS: Attagene TRANS-FACTORIAL HepG2 Assay for human Retinoic Acid Receptor beta (AID 2283004)
human Retinoic Acid Receptor beta (RARb), RARB (gene 5915), sequence (P10826 whole entry, looked up, the tested form may be a part): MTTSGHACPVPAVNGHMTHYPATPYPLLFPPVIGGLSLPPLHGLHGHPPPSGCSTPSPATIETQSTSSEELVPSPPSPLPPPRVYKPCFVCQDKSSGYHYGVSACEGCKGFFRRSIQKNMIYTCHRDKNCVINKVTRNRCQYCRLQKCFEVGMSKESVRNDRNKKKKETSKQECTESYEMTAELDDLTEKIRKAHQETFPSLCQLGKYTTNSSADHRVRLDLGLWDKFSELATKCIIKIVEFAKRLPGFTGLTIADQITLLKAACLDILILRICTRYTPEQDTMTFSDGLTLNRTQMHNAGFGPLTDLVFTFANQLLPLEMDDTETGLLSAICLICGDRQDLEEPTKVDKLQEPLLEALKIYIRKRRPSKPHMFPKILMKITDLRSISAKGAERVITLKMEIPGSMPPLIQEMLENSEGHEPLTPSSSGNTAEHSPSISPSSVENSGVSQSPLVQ
Outline: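 Fluorescent capillary-electrophoresis detection of GAL4-UAS reporter mRNA defines the endpoint, with induction over DMSO-treated wells scored as activity. Transiently transfected human hepatoma HepG2 cells expressing exogenous NR–Gal4 proteins are exposed to test chemicals for 24 h.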

[13] = read-out: Intercellular Adhesion Molecule 1 (ICAM1), ICAM1 (gene 3383); experiment: BSK_3C_ICAM1: BioMAP Diversity Plus: 3C Assay for Intercellular Adhesion Molecule 1 (ICAM1) Biomarker Activity (AID 2283003; active means hit-call score of the fitted dose curve at least 0.9, where 1 is the maximum; inactive means score below 0.9); details: primary human endothelial cells (HUVEC); actives raise or lower the signal
Outline: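 Primary human umbilical vein endothelial cells in the BioMAP 3C system were exposed to chemicals for 24 h, then ICAM-1 was quantified by ELISA. Activity was fitted bidirectionally against the DMSO negative control baseline.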

[14] = BSK_3C_Proliferation: Cell Proliferation Assessment in the BioMAP Diversity Plus: 3C Assay (AID 2283006; active means hit-call score of the fitted dose curve at least 0.9, where 1 is the maximum; inactive means score below 0.9;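 on AC50: potency may reflect either rise or fall in cell number versus DMSO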); details: primary human endothelial cells (HUVEC)
Outline: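 Human umbilical vein endothelial cells were grown sub-confluent and exposed to chemical for 48 h, then fixed with 10% TCA and stained with 0.1% sulforhodamine B; absorbance at 560 nm gave relative cell number, fitted bidirectionally against DMSO baseline.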

[15] = read-out: E-selectin (Homo sapiens) (UniProt P16581); experiment: BSK_3C_Eselectin: BioMAP Diversity Plus: 3C Assay for Eselectin Biomarker Activity (AID 2283015; active means hit-call score of the fitted dose curve at least 0.9, where 1 is the maximum; inactive means score below 0.9); details: primary human endothelial cells (HUVEC); actives raise or lower the signal
Outline: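 Endpoint derived by bidirectional fitting against DMSO vehicle; signal is ELISA-detected E-selectin from primary HUVEC at 24 h post-dosing, with parallel SRB staining (0.1% SRB, 560 nm) flagging cytotoxicity.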

[16] = read-out: Interleukin-1 alpha (IL1a), IL1A (gene 3552); experiment: BSK_BE3C_IL1a: BioMAP Diversity Plus: BE3C Assay for Interleukin-1 alpha (IL1a) Biomarker Activity (AID 2283016; active means hit-call score of the fitted dose curve at least 0.9, where 1 is the maximum; inactive means score below 0.9); details: primary human bronchial epithelial cells; actives raise or lower the signal
Outline: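 Human primary bronchial epithelial cells (BE3C system) were dosed with compound and IL-1a measured by ELISA 24 h later. Activity was fitted bidirectionally against DMSO baseline; cytotoxicity was tracked in parallel cultures by SRB total-protein staining.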

[17] = read-out: Monocyte Chemoattractant Protein-1 (MCP1), CCL2 (gene 6347); experiment: BSK_3C_MCP1: BioMAP Diversity Plus: 3C Assay for Monocyte Chemoattractant Protein-1 (MCP1) Biomarker Activity (AID 2283017; active means hit-call score of the fitted dose curve at least 0.9, where 1 is the maximum; inactive means score below 0.9); details: primary human endothelial cells (HUVEC); actives raise or lower the signal
Outline: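 Using human vascular primary endothelium, researchers measured MCP-1 by ELISA 24 h after treatment, with DMSO serving as negative control for bidirectional fitting.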

[18] = read-out: Monocyte Chemoattractant Protein-1 (MCP1), CCL2 (gene 6347); experiment: BSK_4H_MCP1: BioMAP Diversity Plus: 4H Assay for Monocyte Chemoattractant Protein-1 (MCP1) Biomarker Activity (AID 2283018; active means hit-call score of the fitted dose curve at least 0.9, where 1 is the maximum; inactive means score below 0.9); details: primary human endothelial cells (HUVEC); actives raise or lower the signal
Outline: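 Human umbilical vein endothelial cells (4H system) dosed with chemical; MCP-1 measured by ELISA 24 h after dosing. Bidirectional curve fitting against DMSO negative control as baseline; parallel SRB total-protein staining tracks overt cytotoxicity.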

[19] = read-out: Human Leukocyte Antigen - DR isotype (HLADR), HLA-DRA (gene 3122); experiment: BSK_3C_HLADR: BioMAP Diversity Plus: 3C Assay for Human Leukocyte Antigen - DR isotype (HLADR) Biomarker Activity (AID 2283019; active means hit-call score of the fitted dose curve at least 0.9, where 1 is the maximum; inactive means score below 0.9); details: primary human endothelial cells (HUVEC); actives raise or lower the signal
Outline: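 Compound added to primary HUVEC cultures, 24 h incubation, then HLA-DR determined by ELISA; endpoint derived by bidirectional fitting relative to DMSO negative control.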

Measured: AC50

E-selectin (Homo sapiens), sequence (P16581 whole entry, looked up): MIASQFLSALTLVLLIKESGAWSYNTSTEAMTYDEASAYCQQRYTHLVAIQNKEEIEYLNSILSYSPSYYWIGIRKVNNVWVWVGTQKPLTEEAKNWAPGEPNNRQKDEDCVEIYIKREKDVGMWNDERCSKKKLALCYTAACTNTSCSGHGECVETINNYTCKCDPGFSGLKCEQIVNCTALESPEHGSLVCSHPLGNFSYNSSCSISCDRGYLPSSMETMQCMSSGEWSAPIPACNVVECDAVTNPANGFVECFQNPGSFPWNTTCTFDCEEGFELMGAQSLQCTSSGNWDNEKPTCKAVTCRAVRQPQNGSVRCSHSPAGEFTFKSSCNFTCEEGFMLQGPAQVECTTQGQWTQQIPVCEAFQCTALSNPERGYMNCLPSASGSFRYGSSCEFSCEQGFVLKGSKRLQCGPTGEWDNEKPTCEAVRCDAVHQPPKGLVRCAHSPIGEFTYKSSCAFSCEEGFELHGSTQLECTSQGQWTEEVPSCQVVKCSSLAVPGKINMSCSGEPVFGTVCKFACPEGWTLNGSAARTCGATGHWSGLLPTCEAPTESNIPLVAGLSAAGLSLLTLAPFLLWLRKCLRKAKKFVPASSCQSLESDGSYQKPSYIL

COC(=O)c1ccc(C(=O)OC)c(C(=O)OC)c1
inactive: [2] | [3] | [5] | [6] | [7]
active: [1] 12.6 µM | [4] 34.5 µM

CCC(C)c1ccccc1 (configuration not stated)
inactive: [1] | [2] | [4] | [8] | [6] | [7] | [9]

CCCCCCCCCC[N+](C)(CCCCCCCCCC)CCC[Si](OC)(OC)OC
inactive: [1] | [2] | [4] | [5] | [10] | [11] | [7] | [9]

c1ccc2cnccc2c1
inactive: [1] | [2] | [4] | [5] | [6] | [11] | [9]

CC(C)CC(=O)OCc1ccccc1
inactive: [1] | [2] | [4] | [5] | [10] | [7]

COC(=O)C=Cc1ccccc1
inactive: [1] | [2] | [3] | [4] | [5] | [8] | [10] | [7] | [9]

CC1(C)C(=O)N(CO)C(=O)N1CO
inactive: [1] | [2] | [12] | [3] | [5] | [8] | [6] | [10] | [11] | [9]

Nc1ccc(Cl)c(N)c1
inactive: [1] | [12] | [3] | [4] | [5] | [8] | [6] | [11] | [7] | [9]

O=C(Cl)c1c(Cl)c(Cl)c(C(=O)Cl)c(Cl)c1Cl
active: [7] 100 µM
not listed: [2] | [3] | [5] | [6] | [9] | [12]
inactive: all other assays above

CC/C=C\CCOC(=O)c1ccccc1O
active: [13] 31.3 µM | [14] 22.8 µM | [4] 39.5 µM | [15] 32.9 µM | [17] 29.7 µM | [18] 10.9 µM | [19] 33.1 µM
inactive: [1] | [8] | [6] | [7] | [9] | [16]

Clc1cc(Cl)c(Cl)c(Cl)c1Cl
active: [5] 27.6 µM | [7] 21.2 µM | [16] 20 µM | [19] 20 µM
not listed: [2] | [4] | [6] | [10]
inactive: all other assays above

CCCCCCCOC(=O)c1ccc(O)cc1
inactive: [1] | [12] | [3] | [4] | [8]
active: [7] 11.1 µM

c1ccc(Nc2cccc3ccccc23)cc1
inactive: [13] | [12] | [9]
active: [1] 9.04 µM | [13] 32.6 µM | [14] 27 µM and 30.4 µM | [4] 18.3 µM | [5] 12.6 µM | [11] 43.4 µM | [7] 11.9 µM | [15] 31.5 µM and 31.6 µM | [16] 23.8 µM and 28.6 µM | [17] 33.1 µM and 33.6 µM | [18] 26.1 µM and 21.6 µM | [19] 38.7 µM and 29.6 µM

CC(C)[N+](C)(CCOC(=O)C1c2ccccc2Oc2ccccc21)C(C)C
active: [4] 58.2 µM
not listed: [2] | [3] | [7] | [8] | [11] | [12]
inactive: all other assays above

CC(C)CCCCCOC(=O)CS
active: [4] 19.5 µM
inactive: [1] | [13] | [14] | [7] | [15] | [16] | [17] | [18] | [19]

CCCCCC[C@@H](O)C/C=C\CCCCCCCC(=O)OCC(O)CO (some centres not stated)
inactive: [12] | [3] | [5] | [8] | [6] | [9]
active: [1] 15.3 µM | [4] 57.8 µM | [7] 85 µM

Cc1ccccc1CCO
inactive: [1] | [2] | [6] | [10] | [11] | [7]

CC1C(C)(C)C2=C(C(=O)CCC2)C1(C)C (configuration not stated)
active: [5] 7.68 µM | [7] 87.6 µM
inactive: [1] | [12] | [3] | [4] | [8] | [6] | [11]

CC(CC=O)CC(C)(C)C (configuration not stated)
inactive: [1] | [2] | [4] | [11] | [7] | [9]

NC(=O)Nc1ccccc1
inactive: [1] | [12]

CCCCCCCCCCCCCC(=O)OC(C)C
inactive: [1] | [12] | [3] | [4] | [5] | [8] | [10] | [11] | [7] | [9]

CCOC(=O)/C=C\C(=O)OCC
active: [1] 49.6 µM | [4] 9.4 µM | [19] 32.5 µM
not listed: [2] | [7] | [9]
inactive: all other assays above

Nc1nc(N)nc(-c2ccccc2)n1
not listed: [2] | [3] | [8] | [12]
inactive: all other assays above
